Results published in PubChem BioAssay (NCI).
About 79,000 compounds went through this panel and 15% of them were active in at least one assay; those are over-represented in the sample as a whole. Values without a mark were called inactive. Active and inactive are the calls of the source. Cut-off read from the data, not from the text of the source: active = growth inhibition above about 70%; inactive = the rest.

Legend:
[1] = NCI Yeast Anticancer Drug Screen. Data for the rad50 strain (AID 155);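 note: 0% = growth of vehicle-only cultures of the same strain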; conditions: S. cerevisiae rad50 strain growth inhibition; at 50.0 µM; stronger effect = higher value
In short: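 Cells are treated with compound, grown, and their growth is then scored against vehicle-only cultures of the same repair-deficient yeast strain.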

[2] = NCI Yeast Anticancer Drug Screen. Data for the mec2-1 strain (AID 157); conditions: S. cerevisiae mec2-1 strain, at 50.0 µM, stronger effect = higher value
In short: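 Using mec2-1 yeast: add compound, measure growth, express inhibition versus vehicle-treated cultures.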

[3] = NCI Yeast Anticancer Drug Screen. Data for the sgs1 mgt1 strain (AID 161);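 note: 0% = growth of cultures given vehicle only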; conditions: S. cerevisiae sgs1 mgt1 strain, at 50.0 µM, stronger effect = higher value
In short: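 Percent growth inhibition was derived by comparing compound-exposed mutant yeast with vehicle-exposed cultures. The strain carries alterations in DNA damage repair.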

[4] = NCI Yeast Anticancer Drug Screen. Data for the cln2 rad14 strain (AID 165);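 note: 0% = growth equal to vehicle treated cultures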; conditions: S. cerevisiae cln2 rad14 strain, at 50.0 µM, stronger effect = higher value
In short: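 Yeast strain cln2 rad14, bearing defects in cell cycle control and DNA repair, serves as the test system; values reflect growth inhibition compared with vehicle.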

[5] = NCI Yeast Anticancer Drug Screen. Data for the bub3 strain (AID 167); conditions: S. cerevisiae bub3 mutant strain, at 50.0 µM, stronger effect = higher value
In short: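 Part of a panel of yeast mutants defective in DNA damage repair or cell cycle regulation. Each strain is grown with compound, and inhibition is calculated relative to solvent-treated cultures.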

[6] = NCI Yeast Anticancer Drug Screen. Data for the mlh1 rad18 strain (AID 175); conditions: S. cerevisiae mlh1 rad18 strain growth inhibition; at 50.0 µM; stronger effect = higher value
In short: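 Steps: expose repair-defective yeast to compound; measure growth; express inhibition against vehicle-treated controls.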

CCC1=C(O)C(=O)C(C)(C)C1=O
growth inhibition [1]: -5.85% | growth inhibition [2]: -5.2% | growth inhibition [3]: -3.15% | growth inhibition [4]: -2.7% | growth inhibition [5]: 15.9% | growth inhibition [6]: 9.45%

N#CC(=C1CCN(Cc2ccccc2)CC1)c1ccccc1
growth inhibition [1]: 37.2% | growth inhibition [2]: 12.7% | growth inhibition [3]: 44.8% | growth inhibition [4]: 47.6% | growth inhibition [5]: 63.5% | growth inhibition [6]: 35.2%

N#CCc1ccccc1C(C#N)C(=O)CCC(=O)C(C#N)c1ccccc1CC#N (stereo unspecified)
growth inhibition [1]: 45.6% | growth inhibition [2]: 26.1% | growth inhibition [3]: 22.6% | growth inhibition [4]: -28.4% | growth inhibition [5]: 6.75% | growth inhibition [6]: 44.7%

CC1(C)CC(OP(=O)(c2ccccc2)c2ccccc2)CC(C)(C)N1O
growth inhibition [1]: 5.25% | growth inhibition [2]: 12.8% | growth inhibition [3]: -6.3% | growth inhibition [4]: 3.1% | growth inhibition [5]: 13.3% | growth inhibition [6]: 11.2%

O=c1nc(N2CCSCC2)ccn1C1OC(CO)C(O)C1O (stereo unspecified)
growth inhibition [1]: -6.5% | growth inhibition [2]: -6.7% | growth inhibition [3]: -8.45% | growth inhibition [4]: -5.75% | growth inhibition [5]: -3.5% | growth inhibition [6]: -2.25%

CC(C)CCOCC(O)CNCCN (stereo unspecified)
growth inhibition [1]: 12.6% | growth inhibition [2]: 2.5% | growth inhibition [3]: -14.7% | growth inhibition [4]: 5.1% | growth inhibition [5]: -1% | growth inhibition [6]: 12.3%

Nc1cccc(C(=O)O)c1C(=O)O
growth inhibition [1]: 19.7% | growth inhibition [2]: 15.7% | growth inhibition [3]: 25% | growth inhibition [4]: -1.7% | growth inhibition [5]: -4.2% | growth inhibition [6]: 20.9%

O=C(Nc1cccc([N+](=O)[O-])c1)c1ccc(Cl)cc1
growth inhibition [1]: -5.95% | growth inhibition [2]: -10.8% | growth inhibition [3]: 8% | growth inhibition [4]: -49.5% | growth inhibition [5]: -9.5% | growth inhibition [6]: -3.95%

O=C(Oc1ccc(Cl)cc1)c1ccccc1
growth inhibition [1]: 25.3% | growth inhibition [2]: -2.1% | growth inhibition [3]: -1.65% | growth inhibition [4]: 2.25% | growth inhibition [5]: -7.75% | growth inhibition [6]: -25.6%

COc1c(Cl)cc(Cl)cc1C(c1cc(Cl)cc(Cl)c1OC)C(Cl)(Cl)Cl
growth inhibition [1]: -3.25% | growth inhibition [2]: -6.1% | growth inhibition [3]: 4.6% | growth inhibition [4]: -5% | growth inhibition [5]: -3.6% | growth inhibition [6]: 7.1%

CCCCN(Cc1ccccc1)C(=O)NC(C)(C)C
growth inhibition [1]: 2.15% | growth inhibition [2]: 33.9% | growth inhibition [3]: 8.1% | growth inhibition [4]: 3.45% | growth inhibition [5]: 25.8% | growth inhibition [6]: 18.6%

COC(=O)c1c2c(cc3c1CCC3)CCC2
growth inhibition [1]: -21.1% | growth inhibition [2]: -3.15% | growth inhibition [3]: -31.8% | growth inhibition [4]: 14.8% | growth inhibition [5]: 32.9% | growth inhibition [6]: -20.2%

COC(=O)C1C2C=CC(O2)C1C(=O)OC (stereo unspecified)
growth inhibition [1]: -2.15% | growth inhibition [2]: -1.75% | growth inhibition [3]: -9.75% | growth inhibition [4]: -51.6% | growth inhibition [5]: 14.1% | growth inhibition [6]: -7.45%

CC/C(=N/Nc1cn[nH]c(=O)c1Cl)c1ccccc1
growth inhibition [1]: 4.6% | growth inhibition [2]: -0.6% | growth inhibition [3]: -0.5% | growth inhibition [4]: -35.6% | growth inhibition [5]: 19% | growth inhibition [6]: -1.5%

CC(C)(C)OC(=O)N1CCCC1C(=O)NC(c1ccccc1)c1ccccc1 (stereo unspecified)
growth inhibition [1]: -35.1% | growth inhibition [2]: -56.5% | growth inhibition [3]: -37.5% | growth inhibition [4]: -18.9% | growth inhibition [5]: -13.4% | growth inhibition [6]: -40.1%

c1ccc(O[Si](Oc2ccccc2)(Oc2ccccc2)Oc2ccccc2)cc1
growth inhibition [1]: 5.65% | growth inhibition [2]: -18.7% | growth inhibition [3]: 5.5% | growth inhibition [4]: 5.1% | growth inhibition [5]: -7.3% | growth inhibition [6]: 6.05%

CCCCCCCCCCCc1cc(=O)c2c(O)cccc2o1
growth inhibition [1]: -5% | growth inhibition [2]: -28.6% | growth inhibition [3]: 9.55% | growth inhibition [4]: -3.9% | growth inhibition [5]: 4% | growth inhibition [6]: -14.4%

Cc1ccc(N=C2SC(=NN(C)C)SC2=Nc2ccc(C)cc2)cc1
growth inhibition [1]: 18.9% | growth inhibition [2]: -14.1% | growth inhibition [3]: 8.35% | growth inhibition [4]: -20.3% | growth inhibition [5]: -5.25% | growth inhibition [6]: -11.6%

Cc1ccc(P(=O)(O)O)c([N+](=O)[O-])c1
growth inhibition [1]: 5.4% | growth inhibition [2]: 1.7% | growth inhibition [3]: -3.65% | growth inhibition [4]: -7.2% | growth inhibition [5]: -4.35% | growth inhibition [6]: 12.9%

c1cncc([O][Ge]([O]c2cccnc2)([O]c2cccnc2)[O]c2cccnc2)c1
growth inhibition [1]: 8.6% | growth inhibition [2]: 15.8% | growth inhibition [3]: 31% | growth inhibition [4]: 24.1% | growth inhibition [5]: 3% | growth inhibition [6]: 35.8%

COc1cc2c(cc1OC)C(=O)/C(=C/c1ccccc1)C2
growth inhibition [1]: -16.4% | growth inhibition [2]: -0.85% | growth inhibition [3]: -6.4% | growth inhibition [4]: 15.2% | growth inhibition [5]: 36% | growth inhibition [6]: 9.6%

COc1cc(/C=C/C(=O)OCCc2ccccc2)ccc1O
growth inhibition [1]: 74.8% (active) | growth inhibition [2]: 82% (active) | growth inhibition [3]: 90.2% (active) | growth inhibition [4]: 89% (active) | growth inhibition [5]: 90.1% (active) | growth inhibition [6]: 61%

COC(=O)c1c(OC)cc2cc3c(c(O)c2c1C)C(=O)C1(O)C(=O)C=C(OC)C(OC(=O)CC(C)N)=C1C3=O (stereo unspecified)
growth inhibition [1]: 26.1% | growth inhibition [2]: 1.05% | growth inhibition [3]: 24.2% | growth inhibition [4]: 25.9% | growth inhibition [5]: 22.9% | growth inhibition [6]: 33%

O=C1C(O)=C(Cl)C(=O)C(OC2=C(Cl)C(=O)C(OC3=C(Cl)C(=O)C(OC4=C(Cl)C(=O)C(Cl)=C(Cl)C4=O)=C(Cl)C3=O)=C(Cl)C2=O)=C1Cl
growth inhibition [1]: 9.55% | growth inhibition [2]: 3.5% | growth inhibition [3]: -17.3% | growth inhibition [4]: -4.3% | growth inhibition [5]: -2.35% | growth inhibition [6]: 22.3%

CC(=O)OC(C)=O
growth inhibition [1]: -20.2% | growth inhibition [2]: 9.9% | growth inhibition [3]: 8% | growth inhibition [4]: -33% | growth inhibition [5]: 7.55% | growth inhibition [6]: -16.4%

CCCCCC(=O)C(C)C1(C(=O)OC)NC(=S)NC(=O)C1C#N (stereo unspecified)
growth inhibition [1]: 16.8% | growth inhibition [2]: 14.8% | growth inhibition [3]: 13.1% | growth inhibition [4]: 12.4% | growth inhibition [5]: -1.9% | growth inhibition [6]: 17.4%

Cc1[nH]c(=S)[nH]c(=O)c1CCC(C)C
growth inhibition [1]: 9.5% | growth inhibition [2]: 14.8% | growth inhibition [3]: 14.1% | growth inhibition [4]: 52.1% | growth inhibition [5]: 37.8% | growth inhibition [6]: 6.5%

COC(=O)c1cc(C)c2c3ccccc3n(C)c2c1C(=O)OC
growth inhibition [1]: 19.6% | growth inhibition [2]: -0.4% | growth inhibition [3]: -8.9% | growth inhibition [4]: -1.5% | growth inhibition [5]: -9.9% | growth inhibition [6]: -13.5%

COc1cccc(N2C(Cl)C(=O)C2c2c[nH]c3ccccc23)c1 (stereo unspecified)
growth inhibition [1]: -31.4% | growth inhibition [2]: -37.2% | growth inhibition [3]: -47.6% | growth inhibition [4]: -23.1% | growth inhibition [5]: -28.9% | growth inhibition [6]: -47%

COC(=O)/C(C)=C/C=C/C(OC)C(OC(N)=O)/C(C)=C/C(C)C(O)C(CC(C)CC1=C(N)C(=O)C=C(N)C1=O)OC (stereo unspecified)
growth inhibition [1]: 9.4% | growth inhibition [2]: 10.3% | growth inhibition [3]: -6.8% | growth inhibition [4]: 46.9% | growth inhibition [5]: 5.9% | growth inhibition [6]: -18%

CC/C(CCC(=O)OC)=N/Nc1ccc([N+](=O)[O-])cc1[N+](=O)[O-]
growth inhibition [1]: 4.05% | growth inhibition [2]: 7.25% | growth inhibition [3]: 6.9% | growth inhibition [4]: -22.6% | growth inhibition [5]: -5.9% | growth inhibition [6]: -10.6%

CN1CCCCC1CCN1CCCCC1 (stereo unspecified)
growth inhibition [1]: -38.9% | growth inhibition [2]: -10.2% | growth inhibition [3]: -7.8% | growth inhibition [4]: -39.5% | growth inhibition [5]: -17.9% | growth inhibition [6]: 1.3%

COc1ccccc1C(=O)N/N=C/c1ccncc1
growth inhibition [1]: -2.85% | growth inhibition [2]: 24.5% | growth inhibition [3]: 5.7% | growth inhibition [4]: -5.7% | growth inhibition [5]: 20.2% | growth inhibition [6]: 9.8%

CC1=Nc2ccccc2NC2(C1)C(C1COC(C)(C)O1)OC1OC(C)(C)OC12 (stereo unspecified)
growth inhibition [1]: 9.95% | growth inhibition [2]: 13.8% | growth inhibition [3]: 20.3% | growth inhibition [4]: 21.5% | growth inhibition [5]: 2.1% | growth inhibition [6]: 17.9%

C1=NCCN=Cc2ccccc2O/N=N/Oc2ccccc21
growth inhibition [1]: -14.9% | growth inhibition [2]: -1.95% | growth inhibition [3]: -0.85% | growth inhibition [4]: -44.4% | growth inhibition [5]: 15.4% | growth inhibition [6]: -4.7%

COCC(O)CC#N (stereo unspecified)
growth inhibition [1]: 14.1% | growth inhibition [2]: 4% | growth inhibition [3]: -3.65% | growth inhibition [4]: 7.65% | growth inhibition [5]: 9.65% | growth inhibition [6]: 3.9%

FS(F)(F)(F)(F)c1cccc(NC(=S)SCc2ccc(Cl)cc2)c1
growth inhibition [1]: 43.6% | growth inhibition [2]: 24.8% | growth inhibition [3]: 39.8% | growth inhibition [4]: 32.4% | growth inhibition [5]: 6.8% | growth inhibition [6]: 30.1%

CC1CCCC/C1=N\N(C)C (stereo unspecified)
growth inhibition [1]: -44% | growth inhibition [2]: -19.9% | growth inhibition [3]: -12.8% | growth inhibition [4]: -29.6% | growth inhibition [5]: -5.65% | growth inhibition [6]: 2.7%

OCCNNCCO
growth inhibition [1]: 13.3% | growth inhibition [2]: 1.05% | growth inhibition [3]: -14.7% | growth inhibition [4]: -8.85% | growth inhibition [5]: 15.1% | growth inhibition [6]: 1.9%

O=[N+]([O-])c1ccc(F)c(Cl)c1F
growth inhibition [1]: 15.8% | growth inhibition [2]: -6.65% | growth inhibition [3]: -2.15% | growth inhibition [4]: -20.9% | growth inhibition [5]: -12.7% | growth inhibition [6]: -3.45%

C=CC1C(C(=O)Nc2ccccc2)CN1C (stereo unspecified)
growth inhibition [1]: 7.1% | growth inhibition [2]: 14.4% | growth inhibition [3]: -4.15% | growth inhibition [4]: 18.3% | growth inhibition [5]: 10.9% | growth inhibition [6]: -3.4%
